# Compound activity as filed in PubChem.
# Rows were chosen to be rich in hits. Some 0.28% of all compounds tested hit in one or more screens of this group.
# hcGAS lum = blocks human cGAS activity | recombinant h-cGAS, ATP depletion, Kinase-Glo luminescence | inhibition, % at 12.5 µM | hit rate 0.081% among 290,000 | AID 1259398;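 note: 0% = vehicle reaction and 100% = reaction without DNA for no activity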
# NPYLR7 agonist = mosquito NPYLR7 agonism. HEK293T NPYLR7/Galpha15, GCaMP6s calcium fluorescence. activation, % at 10 µM. hit rate 0.15% among 270,000. AID 1259423; in the data active = activation above about 40%;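 note: 0% = vehicle and 100% = reference agonist at the receptor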
# mcGAS inh = mouse cGAS inhibition by luminescence; Q8C6L5; recombinant cGAS, Kinase-Glo ATP depletion luminescence; inhibition, % at 12.5 µM; hit rate 0.15% among 160,000; AID 1259399;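 note: 0% = negative control wells and 100% = reference inhibitor with no enzyme activity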
# The depositor's hits bear a star; . = no result shown. Cut-off read from the data, not from the text of the source, unless noted: active = inhibition above about 40%; inactive = the rest.
SMILES,hcGAS lum,NPYLR7 agonist,mcGAS inh
COc1ccc(C(=O)N(CCN2CCOCC2)Cc2nccn2Cc2ccccc2C(F)(F)F)cc1,0,-1,-4
O=C(NCc1ccccc1)C1CCN(c2ncnc3c2sc2ncccc23)CC1,-6,1,-7
COCCN1C(=O)/C(=C/c2ccc(O)c(OC)c2)SC1=S,-34,50,.
COc1cc(C(=O)C=Cc2cccc(O)c2)ccc1O,1,0,41*
CC(C)=CCCC1(C)C=Cc2c(O)c3c(c(CC=C(C)C)c2O1)OC12C(=CCCC1C(C)(C)O[C@@]2(C/C=C(\C)C(=O)O)C(=O)O)C3=O (some centres not stated),68*,.,58*
Cc1ccc(NC(=O)Cn2ccn3nc(-c4ccccc4)cc3c2=O)cc1,-10,4,-8
Cc1nc2nc(-c3cccc(Cl)c3)cc(C(=O)O)c2[nH]1,-5,-2,-2
CCn1c(SC(C)C#N)nc2sc(C)c(C)c2c1=O (configuration not stated),-3,11,-2
CC(C)c1nc(NC(=O)c2[nH]ncc2Br)n(C)n1,49*,85*,.
CCOC(=O)C1=C(C)NC(C)=C(C(=O)OCC)C1c1cc(Cl)ccc1OC(F)F,-6,50*,-3
